From PubChem BioAssay (NCATS) come the findings set out here.

Assay [1] deals with Cellular tumor antigen p53 (Homo sapiens) (UniProt P04637). The experiment in a line: Primary qHTS for small molecule compounds that upregulate eGFP-tagged delta133p53alpha (in N-terminal) cells. (AID 2060322).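 Further: 0% = DMSO vehicle and 100% = reference activator; nearly all actives have a fitted effect of over 75% in size.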 The settings on record: NCI-H358 eGFP-delta133p53alpha fluorescence, 24 h; activation: stronger effect = higher value. The method, boiled down: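 NCI-H358 cells pre-induced 24 h with 10 ng/ml doxycycline to express N-terminal eGFP-delta133p53alpha, then dosed 24 h at 37C without doxycycline; fixed, Hoechst-stained, GFP intensity by laser scanning cytometry, normalized to DMSO (0%) and 57.5 uM 5-azacytidine (100%).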

The target of assay [2] is Aldehyde dehydrogenase, mitochondrial (Homo sapiens) (UniProt P05091). The assay can be described thus: qHTS for Inhibitors of the Aldehyde Dehydrogenase Family (ALDH2) Primary screen (AID 2061308).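 Further: plate controls were vehicle for no effect and reference inhibitor for full effect; nearly all actives have a fitted effect of over 55% in size.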 The settings on record: ALDH2 enzyme inhibition qHTS, 1536-well; series mostly up to 56 µM. For orientation: In qHTS, concentration-response curves come from the screen itself.

For assay [3], the target named is Retinaldehyde dehydrogenase 3 (Homo sapiens) (UniProt P47895). The experiment in a line: qHTS for Inhibitors of the Aldehyde Dehydrogenase Family (ALDH1A3) Confirmatory screens (AID 2061311). Further: potency means the concentration at half of the fitted maximal effect; nearly all actives have a fitted effect of over 60% in size. The settings on record: ALDH inhibition qHTS; series mostly up to 46 µM.
Assay [4] has the same target. The assay can be described thus: qHTS for Inhibitors of the Aldehyde Dehydrogenase Family (ALDH1A3) Validation screen (AID 2061312). Further: nearly all actives have a fitted effect of over 45% in size. Further: potency means the concentration at half of the fitted maximal effect. The settings on record: ALDH1A3 enzyme inhibition qHTS validation, fluorescence; series mostly up to 84.7 µM.
For assay [5] the target is unchanged. The assay can be described thus: qHTS for Inhibitors of the Aldehyde Dehydrogenase Family (ALDH1A3) Primary screen (AID 2061315).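 Further: plate controls were DMSO vehicle for no effect and reference inhibitor for full effect.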 Conditions: ALDH inhibition qHTS; series mostly up to 56 µM.
In assay [6] the target is Retinal dehydrogenase 2 (Homo sapiens) (UniProt O94788). The assay can be described thus: qHTS for Inhibitors of the Aldehyde Dehydrogenase Family (ALDH1A2) Confirmation screens (AID 2061314). Further: nearly all actives have a fitted effect of over 65% in size. The settings on record: ALDH1A2 enzyme inhibition qHTS confirmation; series mostly up to 45.9 µM.

Structures are written as SMILES. “And” between values parts separate entries of the source, which are not always exact repeats. Equal entries are not always repeated. Records with an inconclusive call do not appear. A number with no mark means an inactive call. The source made the active and inactive calls. The call rests on the fitted dose curve; in most records, active means well fitted curve in the direction sought with a large enough effect; inconclusive means small, poorly fitted or top-dose-only effect, or another doubt; inactive means no such curve, though single readings can be large; an effect the other way counts as inactive or inconclusive.

Cellular tumor antigen p53 (Homo sapiens), sequence (P04637 whole entry, looked up): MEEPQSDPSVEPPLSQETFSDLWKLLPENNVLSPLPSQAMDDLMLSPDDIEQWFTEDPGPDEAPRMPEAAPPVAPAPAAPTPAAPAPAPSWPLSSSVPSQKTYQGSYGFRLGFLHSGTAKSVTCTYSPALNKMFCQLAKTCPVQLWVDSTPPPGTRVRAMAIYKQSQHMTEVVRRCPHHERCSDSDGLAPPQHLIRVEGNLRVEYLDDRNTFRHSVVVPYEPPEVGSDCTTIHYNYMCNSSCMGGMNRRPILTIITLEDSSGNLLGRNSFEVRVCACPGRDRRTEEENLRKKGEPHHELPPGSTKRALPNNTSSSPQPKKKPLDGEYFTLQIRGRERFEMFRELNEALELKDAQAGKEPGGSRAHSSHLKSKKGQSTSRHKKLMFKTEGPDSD

As for `OC[C@H]1O[C@@H](Oc2cc(O)cc(-c3cc4ccc(O)cc4o3)c2)[C@H](O)[C@@H](O)[C@@H]1O`, the activation in assay [1] was 13.4%. Besides, the Potency entry in assay [2] was “inactive”. Further, the Potency in assay [3] was 12.3 µM (active).
On to `COC(=O)C1=CO[C@@H](O[C@@H]2O[C@H](CO[C@@H]3O[C@H](COC(=O)/C=C/c4cc(OC)c(O)c(OC)c4)[C@@H](O)[C@H](O)[C@H]3O)[C@@H](O)[C@H](O)[C@H]2O)[C@@H]2C(CO)=CC[C@H]12`, for which, in assay [1], the activation was -14.3%. Besides, in assay [2], the Potency result was “inactive”.
For the compound `COc1ncc(Nc2ncc([C@@H](C)N3CCN(S(C)(=O)=O)CC3)cc2-c2nc(C)nc(N)n2)cc1F`, the activation in assay [1] is 21%. The Potency entry in assay [2], in assay [4] and in assay [5] was “inactive” throughout. For the same compound, the Potency in assay [3] is 10 µM (active).
Regarding `O=[N+]([O-])c1ccc(-[n+]2nc(-c3ccccc3)nn2-c2ccc(I)cc2)cc1`, the activation in assay [1] is -2.39%. The Potency entry in assay [2] is “inactive”. The Potency was 11.3 µM (active) in assay [3] and 17.8 µM (active) in assay [4].
`CC[C@H]1OC(=O)C[C@@H](O)[C@H](C)[C@@H](O[C@@H]2O[C@H](C)[C@@H](O)[C@H](N(C)C)[C@H]2O)[C@@H](CCN2C[C@H](C)C[C@H](C)C2)C[C@@H](C)C(=O)/C=C/C(C)=C/[C@@H]1CO[C@@H]1O[C@H](C)[C@@H](O)[C@@H](OC)[C@H]1OC`: the activation in assay [1] is -8.59%. Besides, the Potency entry in assay [2], in assay [4] and in assay [5] was “inactive” throughout.
In the case of `COc1cc2c(cc1OC)-c1[nH]nc(Nc3cccc(F)c3)c1C2`, in assay [1], the activation is 6.68%. Besides, the Potency result in assay [2], in assay [4] and in assay [5] was “inactive” each time.
With `Cc1cc(OCCN2CCOCC2)nn1-c1ccc2ccccc2c1`, in assay [1], the activation is 4.3%. Further, the Potency result in assay [2], in assay [4] and in assay [5] was “inactive” each time.
For `O=C(Nc1ccccc1)N1CCC(Cc2cnc3ccccc3c2)CC1`, in assay [1], the activation is 3.34%. The Potency result in assay [2], in assay [4], in assay [6] and in assay [5] was “inactive” in each case.
`CC(C)S(=O)(=O)NC[C@H](C)c1ccc(-c2ccc(CCNS(C)(=O)=O)cc2)cc1`: the activation in assay [1] was -5.73%. In addition, the Potency entry in assay [2], in assay [4] and in assay [5] was “inactive” throughout.
Regarding `CCC(=O)N1CCc2cc(OC)c(O)cc2C1`, in assay [1], the activation is -7.64%. In addition, the Potency entry in assay [2] is “inactive”. For the same compound, the Potency in assay [4] was 22.4 µM (active).
Consider `CN[C@@H]1[C@@H](O)[C@@H](O[C@@H]2[C@@H](O)[C@H](O[C@H]3O[C@H](CN)[C@@H](O)[C@H](O)[C@H]3O)[C@@H](N)C[C@H]2NC(=O)[C@@H](O)CN)OC[C@]1(C)O`, for which the activation in assay [1] is -2.86%. Besides, the Potency entry in assay [2], in assay [4] and in assay [5] was “inactive” throughout.
In the case of `O=C(Nc1ccccc1)N1CCN(c2nc(-c3ccccc3)ns2)CC1`, in assay [1], the activation was -13.8%. The Potency entry in assay [2], in assay [4] and in assay [5] was “inactive” throughout.
Regarding `CC[C@H]1OC(=O)[C@H](C)[C@@H](O[C@H]2C[C@@](C)(OC)[C@@H](O)[C@H](C)O2)[C@H](C)[C@@H](O[C@@H]2O[C@H](C)C[C@H](N(C)C)[C@H]2O)[C@@](C)(O)C[C@@H](C)[C@@H]2N[C@@H](COCCOC)OC([C@H]2C)[C@]1(C)O`, the activation in assay [1] was 7.16%. The Potency entry in assay [2], in assay [4] and in assay [5] was “inactive” each time.
Turning to `O=C(COc1ccc2ccccc2c1Br)Nc1cccnc1`, the activation in assay [1] was -15.8%. For the same compound, the Potency entry in assay [2], in assay [4] and in assay [5] was “inactive” throughout.
For the compound `C[C@@H]1O[C@@H](O[C@H]2[C@H](Oc3cc(O)c(C(=O)CCc4ccc(O)cc4)c(O)c3)O[C@H](CO)[C@@H](O)[C@@H]2O)[C@H](O)[C@H](O)[C@H]1O`, in assay [1], the activation was -10.5%. Moreover, the Potency result in assay [2], in assay [4] and in assay [5] was “inactive” each time.
Regarding `COc1ccc(Cl)cc1[C@@]1(F)C(=O)Nc2cc(C(F)(F)F)ccc21`, in assay [1], the activation was 24.8%. Besides, the Potency entry in assay [2], in assay [4] and in assay [5] was “inactive” each time.
For the compound `O=c1[nH]c(=O)n([C@H]2CCCO2)cc1F`, the activation in assay [1] is -9.6% and 3.34%. Moreover, the Potency entry in assay [2], in assay [4] and in assay [5] was “inactive” in each case.
For the compound `COC(=O)c1ccc2c(c1)[nH]c1ncnc(NCCCN3CCCCC3)c12`, the activation in assay [1] was 0.477%. Also, the Potency entry in assay [2] and in assay [5] was “inactive” each time. In addition, the Potency in assay [4] is 31.6 µM (active).
`CC1=C(/C=C/C(C)=C\C=C\C(C)=C/C(=O)O)C(C)(C)CCC1`: the activation in assay [1] was 11.5%. Besides, the Potency result in assay [2], in assay [4] and in assay [5] was “inactive” throughout.
As to `CNC(C)C(=O)NC(C(=O)N1CCCC1C(=O)Nc1snnc1-c1ccccc1)C1CCCCC1` (stereo not drawn), in assay [1], the activation is 11%. The Potency entry in assay [2], in assay [4] and in assay [5] was “inactive” in each case.
As to `CS(=O)(=O)c1ccccc1N1CCN(c2nc3c(c(=O)[nH]2)CSCC3)CC1`, in assay [1], the activation was 11.5%. For the same compound, the Potency result in assay [2], in assay [4] and in assay [5] was “inactive” each time.
Turning to `O=C(O)C1(c2ccc(-c3ccc(Cl)c(Cl)c3)c(F)c2)CC1`, the activation in assay [1] is -12.9%. For the same compound, in assay [2], the Potency entry was “inactive”. For the same compound, in assay [4], the Potency is 44.7 µM (active).
`COc1cccc(CNc2ccc(S(=O)(=O)Nc3nc4ccccc4s3)cc2)c1O`: the activation in assay [1] is -10.5%. For the same compound, the Potency entry in assay [2], in assay [4] and in assay [5] was “inactive” in each case.
`Cc1nnc(-c2ccc(-c3ccc(C(=O)Nc4ccc(O)c(N5CCN(C)CC5)c4)cc3)c(C)c2)o1`: the activation in assay [1] was -0.477%. The Potency entry in assay [2] and in assay [4] was “inactive” in each case.
Regarding `FC(F)(F)Oc1ccc(-c2ccc3nnc(C(F)(F)F)n3c2)cc1`, in assay [1], the activation was -3.34%. For the same compound, the Potency entry in assay [2], in assay [4] and in assay [5] was “inactive” each time.
With `CNC(=O)c1ccc2c(c1)CCO[C@H]2CCN1CCN(c2ccc(C(N)=O)cc2)CC1`, in assay [1], the activation was 8.11%. For the same compound, the Potency entry in assay [2], in assay [4] and in assay [5] was “inactive” each time.
As to `CC(=O)NC[C@H]1CN(c2ccc(N3CCSCC3)c(F)c2)C(=O)O1`, in assay [1], the activation is 0%. In addition, the Potency entry in assay [2], in assay [4] and in assay [5] was “inactive” throughout.
For the compound `COc1ccc(CN2CCN(C(=O)CCNC(=O)c3ccc(C(C)(C)C)cc3)CC2)cc1`, the activation in assay [1] is -7.16%. Besides, the Potency result in assay [2], in assay [4] and in assay [5] was “inactive” throughout.
